# ± gives the standard deviation of the averaged measurements.
# System: AEK1 (Tb927.3.2440)
# Test: percent reduction in TR-FRET probe signal relative to DMSO control; higher = stronger displacement of ATP-site probe (binding)
# Conditions: 1 µM; incubation time 1 h
row,SMILES,percent reduction in TR-FRET probe signal [%]
1,C/C(O)=C(\C#N)C(=O)Nc1cc(Br)ccc1Br,-3.29 ± 1.9
2,CCN1CCN(C(=O)Cc2ccc(Nc3ncc(F)c(Nc4ccc(C(=O)Nc5ccccc5Cl)cc4)n3)cc2)CC1 [Aurora A Inhibitor I],24.1 ± 4.8
3,O=c1[nH]c2ccccc2n1C1CCN(Cc2ccc(-c3nc4cc5nc[nH]c5cc4nc3-c3ccccc3)cc2)CC1,-9.38 ± 1.6
4,Cc1ccccc1-n1c(Cn2ncc3c(N)ncnc32)nc2cccc(C)c2c1=O,-5.42 ± 2.9
5,N#CC(C#N)=Cc1ccc(O)c(O)c1,7.98 ± 17
6,COc1ccc2c(c1)/C(=C/c1cnc[nH]1)C(=O)N2,-2.34 ± 5.7
7,Cn1cc(C2=C(c3cn(C4CCN(Cc5ccccn5)CC4)c4ccccc34)C(=O)NC2=O)c2ccccc21,-6.77 ± 7.9
8,CC(C)(C)c1cc(C=C(C#N)C#N)cc(C(C)(C)C)c1O [Tyrphostin 9],15.1 ± 1.3
9,COc1ccc(N(C(=O)Oc2c(C)cccc2C)c2ccnc(Nc3ccc(N4CCN(C)CC4)cc3)n2)c(OC)c1,12.5 ± 3.4
10,CC(C)(C)c1cc(C=C(C#N)C#N)cc(Br)c1O,17.3 ± 12
11,O=c1[nH]c2ccc(Cl)cc2c(N[C@@H]2CN3CCC2CC3)c1-c1nc2ccccc2[nH]1,25.9 ± 11
